Out of some 140,000 compounds screened, about 4,300 (3.1%) were called active. Inconclusive results (about 21%) are left out.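 The calls were made as follows: active = readout at or below -70, meaning at least 70% loss of cells showing the perinucleolar compartment, a nuclear body marking cancer cells; inconclusive = readout between -30 and a set limit; inactive = the rest.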 The list comes from a sample in which actives are over-represented; it also holds similar structures and randomly drawn compounds.
Assay: High Content Assay for Compounds that inhibit the Assembly of the Perinucleolar Compartment;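 also: plate controls were DMSO wells for no effect and camptothecin positive control wells for full effect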
Conditions: PC3M PTB-GFP, PNC prevalence imaging, 16 h; at 10 µM; hits give low values
How it was run: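 PC3M cells stably expressing PTB-GFP, 750–1000 cells/well, treated 16 h at 37 °C with compound (23 nl of library stock), in duplicate. After paraformaldehyde fixation and Hoechst stain, imaged at 20x; PNC prevalence scored by image analysis.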

Compound | activity change (PNC), negative = inhibition
O=C(CCCN1C(=O)C2C3C=CC(C3)C2C1=O)N1CCN(c2ccccc2)CC1 (configuration not stated) | -106% (active)
O=C(N/N=C/c1ccc(Br)o1)c1cncc(Br)c1 | -10.5% (inactive)
Fc1ccc(N2N=C(c3cccs3)CC2c2ccco2)c(F)c1 (configuration not stated) | 17.8% (inactive)
Cc1ccn(-c2cccc(-n3ccc(C)n3)n2)n1 | -4.25% (inactive)
N#CC1=C(N)N(c2ccccc2)C2=C(C(=O)CCC2)C1c1ccccc1 (configuration not stated) | 5.97% (inactive)
Cc1nnnn1/C(=C\c1ccccc1)C(=O)OCC(=O)N1CC2(C)CC1CC(C)(C)C2 (configuration not stated) | 23.1% (inactive)
CCC1CCCCN1C(=S)Nc1ccc(C(C)=O)cc1 (configuration not stated) | 83.7% (inactive)
COc1ccc(Cc2nnc(N/N=C/c3ccccc3O)[nH]c2=O)cc1OC | -84.6% (active)
CCOc1ccc(OCC)c(-c2c(=O)n(OCc3ccc(Cl)cc3)c3ccccc3[n+]2[O-])c1 | 60.4% (inactive)
O=C(CN1CCN(c2ccc(F)cc2)CC1)Nc1cccc(C(F)(F)F)c1 | -19.9% (inactive)
COc1ccccc1-c1nnc(NC(=O)c2ccc3ncsc3c2)o1 | -121% (active)
Cc1nn(Cc2ccc(F)cc2)c(C)c1NC(=O)c1noc2c1CCc1ccccc1-2 | -5.67% (inactive)
COCCCNCCOCCOc1ccc(Cl)cc1Br | 40.2% (inactive)
Cc1ccc(C(=O)/C=C/c2c(C)nn(-c3ccccc3)c2Cl)cc1 | -11.1% (inactive)
Cc1ccc(-c2csc(SCC(=O)Nc3cc(C)on3)n2)cc1 | 32.6% (inactive)
CC(C)C(=O)NC(=S)Nc1ccccc1F | 28.8% (inactive)
COc1ccc2nc(NC(=O)[C@@H]3CCCN3C(=O)c3cccs3)sc2c1 | 34.3% (inactive)
CC(C)(C)n1nnc(CCc2nnn(C(C)(C)C)n2)n1 | -91.9% (active)
CCOC(=O)C1=C(C)N=c2s/c(=C\C(=O)OC)c(=O)n2C1c1ccc(OC)cc1 (configuration not stated) | 0.912% (inactive)
COc1ccccc1NC(=O)C1=C(C)Nc2ncnn2C1c1ccc(C)o1 (configuration not stated) | -27.1% (inactive)
CCc1nnc(NC(=O)CCN(c2ccc(C)cc2)S(=O)(=O)c2ccccc2)s1 | 2.13% (inactive)
CCCCN(C)c1ccc([N+](=O)[O-])cc1 | 22.3% (inactive)
Cc1ccc(C(C)NC(=O)Cn2nc(C)c([N+](=O)[O-])c2C)cc1 (configuration not stated) | 1.18% (inactive)
O=C(COC(=O)c1cc(-c2cccs2)nn1-c1ccccc1)Nc1cc([N+](=O)[O-])ccc1Cl | 21.6% (inactive)
COCCNC(=O)c1ccccc1NS(=O)(=O)c1ccc(C)c([N+](=O)[O-])c1 | 33% (inactive)

Compound | activity change (PNC), negative = inhibition
CS(=O)(=O)N(CC(=O)N1CCN(Cc2ccc3c(c2)OCO3)CC1)c1ccc2c(c1)OCO2 | -4.43% (inactive)
S=C(NCCc1ccccc1)NCc1ccccc1Cl | 29.5% (inactive)
CC(C)n1c(C(O)c2ccccc2)nc2ccccc21 (configuration not stated) | 24.7% (inactive)
N/C(=N\OS(=O)(=O)c1cccc([N+](=O)[O-])c1)c1ccncc1 | -108% (active)
CNC(=O)CSc1nnnn1-c1ccc(C)cc1C | -10.4% (inactive)
Cc1cccc(C(=O)OCC(=O)Nc2sc3c(c2C#N)CCC3)c1 | 5.52% (inactive)
COc1ccc(/C=N/Nc2nc3ccccc3c(=O)[nH]2)cc1 | 25.5% (inactive)
COc1ccc(NC(=O)c2ccc(C#CC(C)(C)O)cc2)cc1 | -12.4% (inactive)
CC(=O)N/C(=C/c1ccc(OC(F)F)cc1)C(=O)O | -25.2% (inactive)
CC(=O)c1ccc(NC(=O)Nc2ccc([N+](=O)[O-])cc2C)cc1 | -13% (inactive)
Cc1ccc(C(=O)c2c(NC(=O)c3ccccc3)sc(C)c2C)cc1 | 71.1% (inactive)
O=C(NC1CCN(C(=S)NCc2ccco2)CC1)c1ccc(F)cc1 | -100% (active)
O=[N+]([O-])c1ccccc1SNc1ccccn1 | -0.121% (inactive)
Cc1ccccc1N/C(SCc1ccc(Cl)cc1)=C(/C#N)C(N)=O | -1.22% (inactive)
Cc1ccc(S(=O)(=O)NC(C)C(=O)Nc2ccccc2C(=O)N2CCCC2)cc1 (configuration not stated) | 12.1% (inactive)
COc1ccc(OCC(=O)Nc2nnc(-c3ccco3)s2)cc1 | -113% (active)
COc1ccc(C(=O)O/N=C(\N)Cc2ccc(Cl)cc2Cl)cc1OC | -26.7% (inactive)
CN(C)S(=O)(=O)c1cc(NC(=O)CN2C(=O)NC3(CCCc4ccccc43)C2=O)ccc1Cl (configuration not stated) | 71.5% (inactive)
O=c1c2ccccc2c(-c2ccc(F)cc2)nn1-c1ccc(C(F)(F)F)cc1 | -1% (inactive)
Cc1cnc(C(=O)OCC(=O)Nc2ccc(Cl)cc2Cl)cn1 | 261% (inactive)
N#C/C(C(=O)N1CCOCC1)=C1/SC(Cc2ccc(F)cc2)C(=O)N1c1ccccc1 (configuration not stated) | 2.9% (inactive)
CCOC(=O)C1CCN(Cc2coc3ccc(Cl)cc3c2=O)CC1 | -80.9% (active)
Cc1ccc(C)c(NC(=O)CCC(=O)NNC(=O)c2cccs2)c1 | 30.9% (inactive)
CCOc1ccc(S(=O)(=O)N(CC(=O)NCC(F)(F)F)Cc2ccco2)cc1 | 52.1% (inactive)
COc1ccc(/C(C)=N/Nc2cc(C(F)(F)F)ccc2Cl)c(OC)c1 | -13.2% (inactive)

Compound | activity change (PNC), negative = inhibition
CCCCn1c(SCC(=O)N2CCC(C(=O)OCC)CC2)nc2cc(S(N)(=O)=O)ccc21 | -100% (active)
NC(=O)c1sc2nc3c(c(-c4ccccc4)c2c1N)CCC3 | -100% (active)
O=C(Nc1cccc2ccccc12)N1CCN(Cc2ccc3c(c2)OCO3)CC1 | -95.4% (active)
Cc1cc(C)n(-c2cc(Oc3ccccc3)ncn2)n1 | 61.7% (inactive)
CCCC/S(C)=N/S(=O)(=O)c1ccc(C)cc1 (configuration not stated) | 24.9% (inactive)
N/C(=N\OC(=O)N1c2ccccc2Sc2ccccc21)c1ccc(Br)cc1 | -113% (active)
COc1ccc(C(=O)ON=C2c3ccccc3-c3ccccc32)cc1OC | 2.98% (inactive)
CCS(=O)(=O)Nc1cccc(-c2cc(-c3ccccc3)c3cc(C)ccc3n2)c1 | 81.5% (inactive)
CNc1nc(SC)nc(N(C#N)CC(=O)OC)n1 | -100% (active)
Cc1cc(Oc2ccccc2)nc(N2CCOCC2)n1 | 31.1% (inactive)
C/C(CC(=O)Nc1cccc(F)c1)=N\NC(=O)C(=O)NC1CCCCC1 | 0.469% (inactive)
COc1ccc(/C(C)=N/NC(=O)CCC(=O)Nc2ccc(Cl)cc2Cl)c(OC)c1 | -10.3% (inactive)
CCc1ccc(Oc2coc3cc(OC(=O)c4cc5ccccc5oc4=O)ccc3c2=O)cc1 | 2.64% (inactive)
CCCCC(=O)Nc1ccc(C(=O)Nc2cc(C(F)(F)F)ccc2Cl)cc1 | 22.8% (inactive)
Cc1cc(OCCN2CCCC2)ccc1C(C)C | -100% (active)
CCOC(=O)C1=C(CSc2nnnn2C)N(C)C(=O)NC1c1ccccc1 (configuration not stated) | 19.9% (inactive)
CCCCN=C1N/C(=C\c2ccco2)C(=O)N1c1ccccc1 | -16.5% (inactive)
Cc1ccc(C(=O)C(=S)N2CCOCC2)cc1 | -3.45% (inactive)
COCCOC(=O)c1c(C)oc2cc(Br)c(OCC(N)=O)cc12 | -7.11% (inactive)
COC(=O)Cc1ccc(OCC(=O)Nc2ccc(OC(F)(F)F)cc2)cc1 | -17.1% (inactive)
Cc1ccc2[nH]c(C(=O)O)c(NC(=O)c3ccccc3[N+](=O)[O-])c2c1 | 17.5% (inactive)
CCOC(=O)C1=C(C)N=C2c3ccccc3C(=O)C2C1c1ccc(Br)cc1 (configuration not stated) | -24.2% (inactive)
O=C(Nc1ccccc1Cc1ccccc1)c1ccc2c(c1)SC1=NS(=O)(=O)CCN12 | 18.7% (inactive)
COc1ccc(CC(=O)Nc2c3c(nn2-c2cccc(Cl)c2)CS(=O)C3)cc1 (configuration not stated) | -119% (active)
Cc1cc(C)cc(OCC(=O)Nc2nc3ccc([N+](=O)[O-])cc3s2)c1 | 84.2% (inactive)

Compound | activity change (PNC), negative = inhibition
Cc1ccc(OCC(=O)N/N=C\c2ccco2)c(C)c1 | 54.4% (inactive)
Cc1[nH]c2ccccc2c1C(=O)CSCC(=O)O | -15.7% (inactive)
Cc1ccccc1-c1nnn(CC(=O)c2ccc(S(=O)(=O)N3CCCC3)cc2)n1 | -100% (active)
C=CCn1c(SCc2csc(C)n2)nc2scc(-c3ccc(C)o3)c2c1=O | -99.5% (active)
N/C(=N\c1nc2ccccc2o1)NC(=O)C(Cc1ccccc1)N1C(=O)c2ccccc2C1=O (configuration not stated) | -100% (active)
CCOc1ccc(N2C(=O)/C(=C/c3ccc(C)o3)N(C)C2=S)cc1 | 15.7% (inactive)
CC1=C[C@H]2Cc3cc(C)cc(C)c3S(=O)(=O)[C@@H]2C=C1 | 28.1% (inactive)
c1ccc(-c2nnc(SCc3nc4ccccc4[nH]3)o2)cc1 | 25.5% (inactive)
COc1ccc(/C(N)=N/OC(=O)Oc2ccccc2)cc1 | 13.5% (inactive)
COc1ccc(OC)c(-c2c(=O)n(OCc3ccccc3Br)c3ccccc3[n+]2[O-])c1 | -113% (active)
CCOc1ccc2[nH]c(=O)c(CN(Cc3nnnn3Cc3ccccc3)CC3CCCO3)cc2c1 (configuration not stated) | -2.29% (inactive)
CCC1=NN(C(=O)Cc2ccc([N+](=O)[O-])cc2)C(O)(c2ccc(Br)cc2)C1 (configuration not stated) | 99.6% (inactive)
C=CCOc1ccc(/C=N/NC(=O)C(C)Sc2ccccn2)cc1OCC (configuration not stated) | 17.5% (inactive)
COc1ccccc1NC(=O)c1ccc2nc(N3C(=O)CCC3=O)sc2c1 | 133% (inactive)
COc1ccc(C(=O)N2CC3(C)CC2CC(C)(C)C3)cc1OC (configuration not stated) | -104% (active)
CC(=O)c1ccc(Oc2cc(C)nc(-n3nc(C)cc3C)n2)cc1 | -86.2% (active)
Cc1ccc(Cc2cnc(N)s2)o1 | -17.8% (inactive)
Nc1nc(NCCCN2CCOCC2)nc(Nc2ccccc2)c1[N+](=O)[O-] | -16.9% (inactive)
COC(=O)Cc1ccc(NC(=S)NCc2ccccc2)cc1 | -25.7% (inactive)
N#CC1=C(SCc2ccccc2)NC(=O)C(C#N)C12CCCC2 (configuration not stated) | 9.75% (inactive)
CCS(=O)(=O)Nc1ccc(C2=NN(S(=O)(=O)c3ccc(F)cc3)C(c3ccco3)C2)cc1 (configuration not stated) | 13.9% (inactive)
Cc1ccc(NC(=O)Cn2cccc2C2=NC(c3ccccc3)CO2)c(C)c1 (configuration not stated) | 17.1% (inactive)

Reference: PubChem BioAssay AID2417 (National Center for Advancing Translational Sciences (NCATS), 2010)
